Compounds with a hit are over-represented: about 2.4% of the library has one in this group of screens.
D2 PAM-1 = potentiates the human D2 dopamine receptor allosterically. AID 624464. 0.23% of 360,000 active. P14416. potentiation, % (concentration not given with the values). DiscoveRx D2 beta-arrestin cells, luminescence, 90 min; 100% = 57 uM dopamine signal; in the data active = potentiation above about 50%; inconclusive = mostly about 30% to 49%
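PathHunter D2 cells, attached overnight at 37 deg C, received compound in DMSO plus dopamine at EC20 (50 nM final) for 90 min at 37 deg C. Beta-arrestin recruitment was read as luminescence after 1 h with detection reagent at ambient temperature.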
D2 PAM-2 = positive allosteric modulators of human D2 dopamine receptor. HEK293 T-REx D2, calcium flux, EC20 dopamine potentiation. potentiation, % at 10 µM. 0.34% of 340,000 active;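 active = potentiation over 3 SD above the plate norm, cut at about 30% in these data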
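Using a no-wash calcium dye in inducible, force-coupled HEK293 Trex cells expressing D2, we tracked fluorescence each second for 180 s after compound, then for 180 s after EC20 dopamine to detect augmented signalling.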
D2 antagonist = D2 dopamine receptor (human) antagonism. P14416. HEK293 TREx D2 cells, calcium flux, dopamine EC80. inhibition, % at 10 µM. 2% of 340,000 active; in the data active = inhibition above about 30%; inactive = below that, where a call was filed
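Calcium mobilization kinetics were recorded at 1 s intervals in tetracycline-induced HEK293 T-REx D2 cells, first for 180 s after compound addition and then 180 s after EC80 dopamine.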
D2 ag-1 = activates the human D2 dopamine receptor | P14416 | HEK293 T-REx D2 cells, calcium flux agonist mode | activation, % at 2 µM | 0.53% of 340,000 active | AID 485358;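 active = activation over 3 SD above normal in the single-dose calcium agonist read, cut at about 30% in these data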
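Calcium-flux readout, 1 cycle/sec over 180 s following compound pin transfer, in inducible HEK293 Trex D2 cells (force-coupled); dopamine controls included. Positive calcium responses during this window marked compounds as potential agonists.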
D2 ag-2 = agonists of human D2 dopamine receptor (beta-arrestin). P14416. DiscoveRx PathHunter D2 beta-arrestin, luminescence, 90 min; 100% = 57 uM dopamine signal. activation, % (no concentration beside the values). 0.084% of 360,000 active. AID 624465; in the data active = activation above about 40%; inconclusive = between about 15% and that limit
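DiscoveRx PathHunter D2 beta-arrestin cells (2,100/well) attached overnight, then compound-stimulated 90 min at 37 C in HBSS/10 mM HEPES/0.1% Tween-20 buffer; beta-galactosidase complementation read by luminescence after 1 h at ambient temperature. Dopamine 57 uM final (EC100) as control.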
D3 arrestin ag = activates human D3 dopamine receptor beta-arrestin recruitment | shares compounds with D2 ag-1 | DiscoveRx D3 beta-arrestin cells, luminescence, 90 min | Potency, µM (titrated, usually from 76.9 µM), actives largely listed as activators | 4% of 2,300 active | AID 720506; also: nearly all actives have a fitted effect of over 70% in size
Target sequence (P35462 whole entry, looked up): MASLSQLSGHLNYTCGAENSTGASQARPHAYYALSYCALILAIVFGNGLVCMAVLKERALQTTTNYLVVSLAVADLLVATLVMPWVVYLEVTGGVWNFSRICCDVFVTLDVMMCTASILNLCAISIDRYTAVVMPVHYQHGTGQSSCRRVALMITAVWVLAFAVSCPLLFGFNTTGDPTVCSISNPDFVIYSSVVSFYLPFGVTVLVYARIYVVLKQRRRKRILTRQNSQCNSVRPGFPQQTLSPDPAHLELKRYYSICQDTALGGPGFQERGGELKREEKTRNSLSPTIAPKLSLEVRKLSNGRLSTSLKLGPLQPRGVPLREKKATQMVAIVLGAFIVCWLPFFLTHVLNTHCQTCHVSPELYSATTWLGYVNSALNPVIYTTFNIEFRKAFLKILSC
D2 ag-3 = counter-screen for D3 agonists: human D2 dopamine receptor agonism | 5.9% of 2,300 active | Potency, µM (doses to about 76.9 µM), actives largely listed as activators | shares compounds with D2 ag-1 | DiscoveRx PathHunter D2 beta-arrestin, luminescence, 90 min; response scale: percent relative to full dopamine signal; also: nearly all actives have a fitted effect of over 70% in size
Large screens that a line does not name were inactive (follow-up assays come after a bar, where shown); ! = not active in a repeat. Unless noted, calls follow the shape of the dose curve; as a rule, active = well fitted activation curve with a large enough effect; inconclusive = small, poorly fitted or top-dose-only effect; inactive = flat fitted curve, though single readings scatter.

CC12CCC(c3c1nc1ccccc1[n+]3[O-])C2(C)C (configuration not stated)	none
Cc1cc2c(cc(C(=O)OC(C)C(=O)NCc3ccc(F)cc3)n2C)o1 (configuration not stated)	none (no result: D2 PAM-2, D2 antagonist, D2 ag-1)
CC(=O)c1cccc(NC(=O)C2CCCN2S(=O)(=O)c2cccs2)c1 (configuration not stated)	none (no result: D2 PAM-2, D2 antagonist, D2 ag-1)
COc1ccc(OCCN2CCN(C(=O)c3ccc(OC)cc3)CC2)cc1	D2 ag-1 42 | D3 arrestin ag 0.45µM | D2 ag-3 inactive
CCC(=O)c1ccc(OC(=O)N2CCOCC2)cc1	none
O=C(CN1CCc2ccccc2C1)Nc1cc(S(=O)(=O)N2CCOCC2)ccc1N1CCCC1	D2 antagonist 83, D2 ag-1 76 | D3 arrestin ag inactive | D2 ag-3 inactive
O=C(NCCc1ccc(Cl)cc1)c1cc(S(=O)(=O)N2CCCC2)ccc1F	none (no result: D2 PAM-2, D2 antagonist, D2 ag-1)
Clc1cccc(Cl)c1CN1CCN(c2ncccn2)CC1	D2 antagonist 46, D2 ag-1 55, D2 ag-2 inconclusive | D3 arrestin ag inactive | D2 ag-3 inconclusive
CC(=O)CC(C)(C)Nc1nc2ccc([N+](=O)[O-])cc2o1	D2 antagonist 39 | D3 arrestin ag inactive | D2 ag-3 inactive
CC(C)(C)c1ccccc1OCC(O)CN1CCN(c2ccccn2)CC1 (configuration not stated)	D2 antagonist 62 | D3 arrestin ag inconclusive | D2 ag-3 inactive
CC(Nc1c[nH]c(=O)[nH]c1=O)c1ccccc1 (configuration not stated)	D2 antagonist 69 | D3 arrestin ag inactive | D2 ag-3 inactive
CCc1c(C)sc2c1CCN(C(=O)Nc1ccc(F)c(Cl)c1)C2c1ccc(F)cc1 (configuration not stated)	none (no result: D2 PAM-1, D2 antagonist, D2 ag-2)
Cc1ccc(S(=O)(=O)N2CCOCC2)cc1NC(=O)CNCC1CCCCC1	D2 antagonist 50, D2 ag-1 53, D2 ag-2 inconclusive | D3 arrestin ag inconclusive | D2 ag-3 inconclusive
CCOC(=O)C1CCCN(C(=O)Cn2nc(C)c3c(C)n(-c4ccccc4)nc3c2=O)C1 (configuration not stated)	none | D3 arrestin ag inactive | D2 ag-3 inactive
Cc1ccc(S(=O)(=O)CCN2CCN(c3ccccn3)CC2)cc1	none
Cc1nn(-c2ccccc2)c(Cl)c1/C=N/NC(N)=O	none
CCc1ccccc1NS(=O)(=O)c1ccc2c(c1)CC(=O)N2	none (no result: D2 PAM-1, D2 antagonist, D2 ag-2)
Cc1c(C)n(C)c2ccc(C(=O)NCCCN3CCN(c4ccccc4F)CC3)cc12	D2 antagonist 98, D2 ag-1 67 | D3 arrestin ag inactive | D2 ag-3 inactive
C/C(=N\NC(=O)c1nnn(-c2nonc2N)c1-c1ccc2c(c1)OCO2)c1ccccc1	none | D3 arrestin ag inactive | D2 ag-3 inactive
CCCS(=O)(=O)N1CCC(C(=O)NC2CCCCC2C)CC1 (configuration not stated)	none | D3 arrestin ag inactive | D2 ag-3 inactive
COc1cc(NC(=O)CCc2nnc3ccc(NCc4ccco4)nn23)cc(OC)c1	D2 ag-1 52 | D3 arrestin ag inactive | D2 ag-3 inactive
CCOCCc1nn2c(=O)cc(COC(=O)c3ccco3)nc2s1	none (no result: D2 PAM-1, D2 antagonist, D2 ag-2)
CC(C)Cn1c(=O)c2sccc2n2c(CCCC(=O)N3CCN(c4ccc(F)cc4)CC3)nnc12	none (no result: D2 PAM-1, D2 antagonist, D2 ag-2)
COc1ccc(NC(=O)c2c(-c3c(Cl)cccc3Cl)noc2C)c(OC)c1	none
COc1cccc(NC(=O)CN(C)C(=O)c2csc3c2CCCC3)c1	none (no result: D2 PAM-2, D2 antagonist, D2 ag-1) | D3 arrestin ag inactive | D2 ag-3 inactive
COc1ccccc1CNC(=O)C(=O)NCC1CCCN1S(=O)(=O)c1cc(C)ccc1C (configuration not stated)	none (no result: D2 PAM-2, D2 antagonist, D2 ag-1)
CCCC(c1nnnn1Cc1ccc(OC)cc1)N1CCN(c2ccccc2)CC1 (configuration not stated)	D2 ag-1 45, D2 ag-2 inconclusive | D3 arrestin ag inactive | D2 ag-3 inconclusive
Cc1ccc(CN2CCN(CCCc3ccccc3)CC2CCO)cc1 (configuration not stated)	D2 antagonist 49, D2 ag-1 53 | D3 arrestin ag inactive | D2 ag-3 inactive
COC(=O)[C@H](Cc1ccccc1)NS(=O)(=O)N[C@@H](Cc1ccccc1)C(=O)OC	none | D3 arrestin ag inactive | D2 ag-3 inactive
COC(=O)c1ccccc1S(=O)(=O)N1CCC(NC(=O)c2ccccc2)CC1	none
COc1ccc(NC(=O)c2oc3ccc(S(=O)(=O)N(C)C4CCCCC4)cc3c2C)cc1Cl	none (no result: D2 PAM-1, D2 antagonist, D2 ag-2)
COc1ccc2c(c1)CC(N1CCN(C)CC1)c1cc(OC)ccc1S2 (configuration not stated)	none (no result: D2 PAM-2, D2 antagonist, D2 ag-1)
CC#CCC(CC#CC)c1nc2ccccc2c(=O)n1N	none | D3 arrestin ag inactive | D2 ag-3 inactive
CCC(C)NC(=O)C1CCN(CCCc2ccccc2)CC1 (configuration not stated)	D2 ag-1 51 | D3 arrestin ag inactive | D2 ag-3 inactive
CCCN1C(=O)/C(=C/c2c(NCCCOC(C)C)nc3c(C)cccn3c2=O)SC1=S	none | D3 arrestin ag inactive | D2 ag-3 inactive
Cc1ccc(Cl)cc1N1CCN(C(=O)c2ccccc2SCC(=O)N2CCCC2)CC1	none
CC(C)(C)C1CCC(OCC(O)CN2CCN(c3ccccc3)CC2)CC1 (configuration not stated)	D2 antagonist 74, D2 ag-1 68, D2 ag-2 inconclusive | D3 arrestin ag 0.35µM | D2 ag-3 inconclusive
CS(=O)(=O)N1CCc2cc(C(=O)Nc3ccc(S(N)(=O)=O)cc3)ccc21	none (no result: D2 PAM-1, D2 antagonist, D2 ag-2)
O=C(CN1CCN(c2ncccn2)CC1)NCc1ccc2c(c1)OCO2	D2 antagonist 37, D2 ag-1 56, D2 ag-2 inconclusive | D3 arrestin ag inactive | D2 ag-3 inactive
C=CCn1c(SCCCC)nc(O)cc1=O	D2 antagonist 31! | D3 arrestin ag inactive | D2 ag-3 inactive
CCOC(=O)c1c(C)[nH]c(C)c1C(=O)Cn1nnc(-c2ccccc2C)n1	none | D3 arrestin ag inactive | D2 ag-3 inactive
CC(=O)Nc1ccc(OCC(O)CN2CCN(c3ccc(F)cc3)CC2)cc1 (configuration not stated)	D2 antagonist 45, D2 ag-1 69 | D3 arrestin ag inactive | D2 ag-3 inactive
COc1cccc(C(c2sc3nc(-c4ccco4)nn3c2O)N2CCN(C)CC2)c1 (configuration not stated)	none (no result: D2 PAM-1, D2 antagonist, D2 ag-2)
CN(CC(=O)Nc1cccc(F)c1)C(=O)c1cc(=O)[nH]c2ccccc12	none
CC1CCCCN1Cc1ccc(-c2nnn(CC(=O)NC3CCCCC3)n2)cc1 (configuration not stated)	D2 ag-1 49.6 | D3 arrestin ag inactive | D2 ag-3 inactive
COC(=O)C1=CO[C@@H](O[C@@H]2O[C@H](CO)[C@@H](O)[C@H](O)[C@H]2O)C2C(CO)=CCC12 (some centres not stated)	none (no result: D2 PAM-2, D2 antagonist, D2 ag-1)
COc1cc(/C=N/N(CCO)C2=NS(=O)(=O)c3ccccc32)cc(OC)c1OC	none

Assay outcomes (PubChem)
